Assay [1] concerns the target Lysine-specific demethylase 5B (Homo sapiens) (UniProt Q9UGL1). The experiment in a line: Optimization screen for KDM5B Histone Demethylases FDH coupled qHTS against the LOPAC library (AID 1347166). Summed up: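 KDM5BDeltaAP (200nM final) in 50mM HEPES pH 7.5, 0.01% Tween-20 was preincubated with compound for 10 min at room temperature. A substrate mix of 12.5uM H3K4Me3, 25uM a-ketoglutarate, ascorbate, Fe2+, NAD+ and formaldehyde dehydrogenase was then added. NADH fluorescence (340/450 nm) was read initially and after 30 min.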
(In general: Quantitative high-throughput screening tests each substance at several concentrations.)

A short description of assay [2]: Vero cells viability qHTS for Zika virus inhibitors (AID 1347167). Summed up:
(§1)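 Luminescent ATP readout (CellTiter Glo) after 30 min at 37 degrees C gives viability; cells in DMEM + 4% FBS were treated 24 to 48 hours with compound, following overnight attachment.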

Assay [3] can be described thus: HepG2 cells viability qHTS for Zika virus inhibitors (AID 1347168). Summed up:
as §1

Inconclusive results are not listed. Where a call stands in place of a potency, no number is given. Active and inactive are the calls of the source. Calls follow the shape of the dose curve; as a rule, active = well fitted curve in the direction sought with a large enough effect; inconclusive = small, poorly fitted or top-dose-only effect, or another doubt; inactive = no such curve, though single readings can be large; an effect the other way counts as inactive or inconclusive.

Chain of Lysine-specific demethylase 5B (Homo sapiens) (Q9UGL1 whole entry, looked up): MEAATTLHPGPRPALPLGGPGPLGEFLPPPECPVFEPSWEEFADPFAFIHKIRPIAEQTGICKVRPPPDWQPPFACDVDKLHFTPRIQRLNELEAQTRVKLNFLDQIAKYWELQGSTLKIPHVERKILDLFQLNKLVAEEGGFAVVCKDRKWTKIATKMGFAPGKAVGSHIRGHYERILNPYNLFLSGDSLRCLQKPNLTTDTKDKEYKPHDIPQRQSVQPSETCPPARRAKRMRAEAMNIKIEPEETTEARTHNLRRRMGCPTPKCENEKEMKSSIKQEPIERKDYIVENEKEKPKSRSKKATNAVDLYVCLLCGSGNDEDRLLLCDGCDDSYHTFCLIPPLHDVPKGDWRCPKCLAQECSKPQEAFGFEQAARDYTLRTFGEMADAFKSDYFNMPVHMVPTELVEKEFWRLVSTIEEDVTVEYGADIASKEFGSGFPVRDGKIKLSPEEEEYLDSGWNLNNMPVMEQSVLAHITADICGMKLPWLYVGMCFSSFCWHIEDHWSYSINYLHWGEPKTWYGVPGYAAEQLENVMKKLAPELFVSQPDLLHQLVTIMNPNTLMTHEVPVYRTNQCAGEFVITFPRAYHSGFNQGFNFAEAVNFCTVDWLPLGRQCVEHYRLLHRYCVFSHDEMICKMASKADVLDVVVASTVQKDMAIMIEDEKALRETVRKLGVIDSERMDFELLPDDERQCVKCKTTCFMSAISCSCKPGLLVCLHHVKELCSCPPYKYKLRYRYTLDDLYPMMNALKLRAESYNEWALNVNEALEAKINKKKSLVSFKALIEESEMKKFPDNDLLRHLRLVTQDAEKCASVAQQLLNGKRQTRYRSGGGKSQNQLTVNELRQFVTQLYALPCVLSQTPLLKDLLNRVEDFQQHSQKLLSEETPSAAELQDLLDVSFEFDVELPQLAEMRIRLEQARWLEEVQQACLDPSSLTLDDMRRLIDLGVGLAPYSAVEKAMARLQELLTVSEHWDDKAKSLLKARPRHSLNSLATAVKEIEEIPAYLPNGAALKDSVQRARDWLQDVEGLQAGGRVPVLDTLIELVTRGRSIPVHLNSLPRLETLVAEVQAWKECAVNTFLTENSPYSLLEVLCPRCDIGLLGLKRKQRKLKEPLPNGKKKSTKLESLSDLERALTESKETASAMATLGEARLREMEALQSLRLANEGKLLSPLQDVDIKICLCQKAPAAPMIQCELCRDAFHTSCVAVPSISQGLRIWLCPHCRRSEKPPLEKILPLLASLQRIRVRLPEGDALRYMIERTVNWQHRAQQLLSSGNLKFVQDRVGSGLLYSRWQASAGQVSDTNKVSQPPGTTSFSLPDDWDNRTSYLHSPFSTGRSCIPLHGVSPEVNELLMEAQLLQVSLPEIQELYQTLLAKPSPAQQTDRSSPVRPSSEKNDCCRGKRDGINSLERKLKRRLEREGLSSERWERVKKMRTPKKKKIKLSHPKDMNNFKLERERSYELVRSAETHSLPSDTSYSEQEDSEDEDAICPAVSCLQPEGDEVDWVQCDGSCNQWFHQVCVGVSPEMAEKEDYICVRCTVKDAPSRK

On to `CN1C2CCC1CC(OC(=O)c1cc(Cl)cc(Cl)c1)C2` (centres undefined), for which the molecule was called inactive in assay [1].
Take `c1ccc(CCCN2CCN(CCOC(c3ccccc3)c3ccccc3)CC2)cc1`: the call in assay [1] was inactive.
In the case of `c1ccc2sc(C3(N4CCCCC4)CCCCC3)cc2c1`, the call in assay [1] was inactive.
Regarding `C/C=C(/C)C(=O)O[C@H]1C(C)=C2[C@H]([C@@H]1OC(=O)CCCCCCC)[C@@](C)(OC(C)=O)C[C@H](OC(=O)CCC)[C@@]1(O)[C@H]2OC(=O)[C@@]1(C)O`, the result in assay [1] was inactive.
Still for that read-out and setting: with `O=C(Cc1ccc(Cl)c(Cl)c1)N1CCCCC1CN1CCCC1` (centres undefined) the entry was “inactive”; with `CCCN(CCC)C1CCc2ccc(O)cc2C1` (centres undefined), “inactive”.
The same measure, in the same setting: with `C[C@@H]1O[C@H](C[N+](C)(C)C)C[C@H]1O` the entry was “inactive”; with `O=C(O)Cc1cnc[nH]1`, “inactive”.
For `NC(N)=NOCCC(N)C(=O)O` (centres undefined), in assay [1], the call was inactive.
Still for that read-out and setting: with `NC(=O)CN1CC(O)CC1=O` (centres undefined) the entry was “inactive”; with `C[N+]1(C)C2CCC1CC(OC(=O)C(CO)c1ccccc1)C2` (centres undefined), “inactive”.
On to `NCc1cc(=O)[nH]o1`, for which, in assay [1], the molecule was classed as inactive.
Still for that read-out and setting: with `Cc1c(C(=O)c2cccc3ccccc23)c2cccc3c2n1[C@H](CN1CCOCC1)CO3` the entry was “inactive”.
Regarding `C=CCN1CC[C@]23CCCCC2[C@H]1Cc1ccc(O)cc13` (some centres undefined), the result in assay [1] was inactive. Further, the Potency result in assay [2] and in assay [3] was “inactive” throughout.
Regarding `CC[C@@H](C(N)=O)N1CCCC1=O`, the outcome in assay [1] was inactive.
Consider `NC(=NCCC[C@H](N)C(=O)O)N[N+](=O)[O-]`, for which the molecule was classed as inactive in assay [1].
On the same count and under the same terms, with `NC(CP(=O)(O)O)C(=O)O` (centres undefined) the entry was “inactive”; with `CS(=N)(=O)CC[C@H](N)C(=O)O` (some centres undefined), “inactive”.
For `COC(=O)[C@@H](N)CCCN=C(N)N[N+](=O)[O-]`, the outcome in assay [1] was inactive.
The same measure, in the same setting: with `C[C@]12CCC3C(CC[C@H]4C[C@H](O)CC[C@]34C)C1CC[C@@H]2C(=O)CO` (some centres undefined) the entry was “inactive”; with `CCCN1CCO[C@@H]2c3cc(O)ccc3OC[C@H]21`, “inactive”.
Same read-out and setting: with `COc1cc(C(O)CN)ccc1O` (centres undefined) the entry was “inactive”.
